Columns and labels:
ETS1 [1] = biological target: T1, ETS1 (UniProt P14921); assay: ETS1 binding intensity (PBM fluorescence), ETS1 alone (arbitrary fluorescence units); higher = stronger binding; conditions: ETS1 concentration 1 nM; RUNX1 concentration 0 nM
T1 sequence: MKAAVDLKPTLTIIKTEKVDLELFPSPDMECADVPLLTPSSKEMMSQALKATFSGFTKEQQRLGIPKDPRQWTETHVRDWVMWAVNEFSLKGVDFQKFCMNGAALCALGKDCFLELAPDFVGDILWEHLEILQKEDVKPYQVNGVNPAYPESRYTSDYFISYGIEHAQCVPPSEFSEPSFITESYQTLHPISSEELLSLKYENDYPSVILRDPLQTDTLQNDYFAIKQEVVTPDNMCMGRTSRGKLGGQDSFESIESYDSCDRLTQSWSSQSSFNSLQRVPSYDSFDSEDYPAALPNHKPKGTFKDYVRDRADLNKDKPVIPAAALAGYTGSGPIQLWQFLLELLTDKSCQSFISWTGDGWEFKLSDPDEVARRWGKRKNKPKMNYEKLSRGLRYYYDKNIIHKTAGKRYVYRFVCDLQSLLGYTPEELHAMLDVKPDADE

RUNX1 [2] = biological target: RUNX1 (UniProt Q01196); assay: RUNX1 binding intensity (PBM fluorescence), RUNX1 alone (arbitrary fluorescence units); higher = stronger binding; conditions: RUNX1 concentration 2 nM; ETS1 concentration 0 nM
Chain of RUNX1 (Q01196 whole entry): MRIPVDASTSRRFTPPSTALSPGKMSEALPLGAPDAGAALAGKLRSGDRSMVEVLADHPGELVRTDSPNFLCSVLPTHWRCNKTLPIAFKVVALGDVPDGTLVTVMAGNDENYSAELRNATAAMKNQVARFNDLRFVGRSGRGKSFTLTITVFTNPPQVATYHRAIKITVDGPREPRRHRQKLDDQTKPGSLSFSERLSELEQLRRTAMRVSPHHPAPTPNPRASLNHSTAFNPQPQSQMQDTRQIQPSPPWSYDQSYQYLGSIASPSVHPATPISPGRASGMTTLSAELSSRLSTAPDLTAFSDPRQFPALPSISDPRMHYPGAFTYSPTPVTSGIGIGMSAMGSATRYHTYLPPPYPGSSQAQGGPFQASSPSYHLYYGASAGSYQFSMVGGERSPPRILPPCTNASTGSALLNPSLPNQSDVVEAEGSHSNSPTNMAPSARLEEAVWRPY
Protocol: (§1)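 Cooperative gcPBM on 36-bp genomic probes with neighbouring ETS1 and RUNX1 sites. Recombinant human RUNX1 (2 nM) was incubated alone or with ETS1 (25 nM) and detected with anti-RUNX1 antibody plus Alexa488 secondary. Values are medians over 4 replicate spots; the RUNX1+ETS1 data were normalised to the RUNX1-only data. The probes sit in constant array flanks that are not printed.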

ETS1 [3] = biological target: T1, ETS1; assay: ETS1 binding intensity (PBM fluorescence) in presence of RUNX1, normalised to ETS1-only experiment (arbitrary fluorescence units); higher = stronger binding; conditions: ETS1 concentration 1 nM; RUNX1 concentration 25 nM
RUNX1 [4] = biological target: RUNX1 (UniProt Q01196); assay: RUNX1 binding intensity (PBM fluorescence) in presence of ETS1, normalised to RUNX1-only experiment (arbitrary fluorescence units); higher = stronger binding; conditions: RUNX1 concentration 2 nM; ETS1 concentration 25 nM
Protocol: as §1
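For RUNX1 binding intensity (PBM fluorescence) in presence of ETS1, normalised to RUNX1-only experiment in this document: Full-length recombinant human ETS1 or RUNX1 bound to double-stranded 36-bp genomic probes on microarrays, detected by protein-specific primary antibody and Alexa488 secondary, spot fluorescence as median of four replicate spots.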
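For RUNX1 binding intensity (PBM fluorescence), RUNX1 alone in this document: Full-length recombinant human RUNX1 bound to double-stranded 36-bp genomic probes on a high-density microarray, scored as Alexa488 fluorescence per spot via anti-RUNX1 antibody, median of four replicate spots.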

Sequence | ETS1 binding intensity (ETS1 [1]) | RUNX1 binding intensity (RUNX1 [2]) | ETS1 binding intensity (ETS1 [3]) | RUNX1 binding intensity (RUNX1 [4])
GGGCGCGACTTCCGGGGCGGCGGTTGCATCAGATTC | 1580 | 774 | 1780 | 2100
CTCGCCCCATTTCCCGTAAATATCAGCCACAGACCA | 546 | 1350 | 464 | 1900
TGACTAAGACCGGAAGAAACCACAAAAACACAAAAA | 2580 | 2700 | 6730 | 4540
GGCCCTTCTGGGGCAGGATGTGGTGCCTGCCAAAGG | 4650 | 707 | 6110 | 891
CGAAAGTGACCGGAAGTAACCGCCGGGCCAAGATGG | 17800 | 795 | 18200 | 1530
CGGTTCCGGCGCCTGAAGTTTTAGCTGCGGTGGCGG | 347 | 794 | 676 | 1720
CGCCGGATGCATAAAAGACTGGCTGCGGTGGCTCAG | 604 | 724 | 1300 | 973
AATCCCGGAAACGCGGATTCAGCGGAGCGCGGTGAC | 1280 | 735 | 1500 | 1260
TTAAGGAGCTTCCGGGGCCGCGGGTAGAGGCGGGTG | 629 | 676 | 741 | 1420
GCCATTAAAGCAGCTTCCTGTGGGCGCGGCGCAGGA | 888 | 753 | 867 | 1010
CTTGCCACACTTCCTCTTGTTTTGAACCACTATATT | 724 | 2620 | 641 | 4740
CGAGATCCTGGCCACGGATGCGGTGGCCGCGCCTCT | 414 | 795 | 660 | 975
GAGAGAGGCAGGAAGTGTTGTGGTTATTGTTTGAGC | 4710 | 1240 | 24200 | 2210
GAGACAGGAAATGTAGACTTGAGTCCTGTGGTAAAC | 1910 | 739 | 6740 | 1260
ACAGAGAAGCTTCCTATTGTGGGATTCACCACCACC | 623 | 735 | 705 | 942
AAAGACAGGATGTGGGGGAGTGAGCCACAAGGGCCC | 1160 | 752 | 1720 | 2080
CGTGGCGGAAGCCGCGGGGACTGCGGGGGCGGAGTG | 537 | 924 | 528 | 893
GCCCAGGAAGTGGGTACAAAATGAGCCACAAGACCT | 616 | 768 | 839 | 1610
GACTCCATTTCCCGTCGGCTCGCGGTGGGAGCGCCG | 417 | 981 | 453 | 1900
AATCCAACACTTCCTCCTCCACCGCAGAAAGGCAAC | 518 | 1490 | 966 | 2670
AAGGCGGAGGAAGGGAAAATTGTGGTTGGGCAGAGG | 511 | 835 | 742 | 887

Sequence | ETS1 binding intensity (ETS1 [1]) | RUNX1 binding intensity (RUNX1 [2]) | ETS1 binding intensity (ETS1 [3]) | RUNX1 binding intensity (RUNX1 [4])
AGCTTGCCGGAAGCTGGTTGTTCGCTGCGGCGACCA | 4100 | 705 | 4380 | 1220
TAACTACTTCCTTTTACTATCTACCACAATTTAATT | 516 | 1620 | 510 | 2810
CTCACAACTCGCGTCCGGCGGAGACCACAATTCCCG | 412 | 863 | 530 | 1230
CCTGCCGAGGAAGTCCCACGTCACTGCGGTTAGAGT | 356 | 1670 | 2090 | 3000
GGGCAGGGCATTTCCTTTGTGGCTGGTGCTCACGGA | 493 | 710 | 413 | 1360
CCAGAGGGCGGAAGTGGGAGCTGCGACCGCGCTCCC | 3670 | 690 | 6280 | 1880
GTTTCATGTTAAGTAGGATGTGGTCAGTTAGCTTCG | 851 | 1120 | 5410 | 1290
CACCCATAGCACCCCGGAAACCACCTCCACCACCTG | 1890 | 1390 | 2240 | 2020
AGGCCGCCTACAGGATGTTGGAAACCACAGGGCCCG | 2910 | 765 | 29100 | 2660
TGTATAACATCCTCATGTTCTGTGGGTGAGTTGAGC | 481 | 824 | 356 | 871
GTTGCCCCACTTCCTGCCAGTGGTTTTTGGTTGGCC | 2660 | 944 | 4220 | 4040
CAAGCTGGCAGGAAGCGCGGTGCAACCACAAGAGTC | 1870 | 765 | 6690 | 1260
ATCACAAGCAGAGGATGTGGTTAGTGTTTCGTTCCA | 804 | 995 | 5580 | 2160
GACTGGACAACTTCCTGGTGGAAAACCGCGACTCTT | 637 | 1050 | 2930 | 2340
GTCCTCTTCCTGTCCCCCAGGTGGGCATGTGGTTTG | 519 | 988 | 751 | 1790
TTTACTGAGAGGAAGTGGTTCTTGTGGGTGAAGGTC | 2420 | 898 | 6070 | 1530
TGCTTTTCAGGTGCAGGAAGTGGTTTGCCTTTGCCC | 7810 | 788 | 11000 | 1200
AGCGCGCCGCCGACCGGATGCGGGAACTGGGCTCGG | 11800 | 715 | 19400 | 1550
GGCACCGGAAGTAGAGCTGCCCCTAGTTGCGGCAGT | 9240 | – | 12800 | 1380
ACCATATCCTGAGAATGAACCATGTGGTGGATGCAC | 519 | 795 | 487 | 1270

From the supplement of paper PMC10681739
